Experimental data taken from PubChem BioAssay AID602431 (Southern Research Specialized Biocontainment Screening …, 2012).
Results with a measured potency or affinity are listed apart. Records with an inconclusive call do not appear. Values without a mark were called inactive. The rule behind the calls is not given here.

Assay: Vero cell cytotoxicity, cytotoxicity control for M. tuberculosis inhibitor project, purified and synthesized samples, set 8 (AID 602431)
Conditions: series mostly up to 100 µM; viability: at the top concentration

Row | SMILES | viability
1 | COC(=O)C(Cc1ccccc1)NC(=O)CSc1nc2ccccc2c(=O)[nH]1 (configuration not stated) | 96.1%
2 | O=C(c1ccc(CNc2c(N3CCCC3)c(=O)c2=O)cc1)N1CCN(c2ccccc2)CC1 | 97.1%
3 | O=C(NCc1ccc(C(=O)N2CCN(c3ccccc3)CC2)cc1)NC1CCCCC1 | 99.6%
4 | O=C(CSc1nc2c(c(=O)[nH]1)CCC2)NC1CCCCC1 | 95.9%
5 | CC(C)CCNC(=O)CSc1nc2c(c(=O)[nH]1)CCCCC2 | 93.8%
6 | COCCNC(=O)CSc1nc2ccccc2c(=O)[nH]1 | 91.8%
7 | O=C(CSc1nc2c(c(=O)[nH]1)CCCC2)NC1CCCCC1 | 85.2%
8 | O=C(CSc1nc2ccccc2c(=O)[nH]1)NC1CCOCC1 | 87.4%
9 | CC(C)CCNC(=O)CSc1nc2c(c(=O)[nH]1)CCCC2 | 89.3%
10 | CC(C)CCNC(=O)CSc1nc2ccccc2c(=O)[nH]1 | 88.2%
11 | O=C(c1ccc(CNc2c(N3CCOCC3)c(=O)c2=O)cc1)N1CCN(c2ccccc2)CC1 | 99.7%
12 | O=C(c1ccc(CNc2c(N3CCOCC3)c(=O)c2=O)cc1)N1CCC(c2ccccc2)CC1 | 94.5%
